F-actin modifier – modifiers of cytoskeleton assembly; HUVEC TNFa F-actin phalloidin imaging, high content; inhibition, % at 2 µM; 91,000 compounds, 0.18% hits; AID 836;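 active means inhibition above the batch mean plus 3 SD and confirmed as a hit by visual image inspection, cut at about 30% in these data, passing the limit was not always enough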
CYP2C9 activ – increases human cytochrome P450 2C9 activity. recombinant CYP2C9, luciferin-H conversion, luminescence; hits give high values; factor 1 = untreated enzyme, 0 = blocked. 96,000 compounds, 1.4% hits. activation factor at 5 µM. P11712. AID 1024;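 active means activation factor of 2 or more for CYP2C9 at a 5 µM dose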;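 further: 0 = sulfaphenazole-blocked wells and 1 = vehicle-only wells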
Target sequence (P11712 whole entry, looked up): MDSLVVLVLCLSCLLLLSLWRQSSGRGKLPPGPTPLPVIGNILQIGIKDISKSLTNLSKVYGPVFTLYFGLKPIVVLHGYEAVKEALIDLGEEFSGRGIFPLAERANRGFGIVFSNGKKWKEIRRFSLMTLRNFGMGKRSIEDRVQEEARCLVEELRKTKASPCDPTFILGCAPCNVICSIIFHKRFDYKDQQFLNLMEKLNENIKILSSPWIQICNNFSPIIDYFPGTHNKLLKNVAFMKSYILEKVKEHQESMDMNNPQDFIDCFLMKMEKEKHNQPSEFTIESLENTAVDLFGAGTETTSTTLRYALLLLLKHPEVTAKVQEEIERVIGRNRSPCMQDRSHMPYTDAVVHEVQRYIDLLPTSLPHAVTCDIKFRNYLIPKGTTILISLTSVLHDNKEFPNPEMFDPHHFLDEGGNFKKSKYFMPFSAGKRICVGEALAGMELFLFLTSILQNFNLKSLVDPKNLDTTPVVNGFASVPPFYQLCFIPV
CYP2C19 act – cytochrome P450 2C19 (human) activation; recombinant CYP2C19, luciferin-H EGE luminescence; hits give high values; 0 = fully inhibited enzyme, 1 = untreated enzyme; 96,000 tested, under 10 active; activation factor at 5 µM; P33261;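 active means activation factor of at least 2 at 5 µM in the primary screen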;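 further: 0 = wells with 2.5 mM tranylcypromine and 1 = vehicle-only wells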
CYP2C19 inhib – blocks human cytochrome P450 2C19. inhibition, % at 5 µM. P33261. AID 778. CYP2C19 Supersomes, luciferin-H EGE luminescence, 30 min. 96,000 compounds, 21% hits;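 active means CYP2C19 inhibition above a set limit at 5 µM in the primary screen, cut at about 50% in these data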;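 further: plate controls were negative control wells for no effect and 2.5 mM tranylcypromine positive control for full effect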
CYP2C9 inh – inhibitors of human CYP2C9. CYP2C9 Supersomes, luciferin-H conversion, luminescence. inhibition, % at 5 µM. 96,000 compounds, 20% hits. AID 777;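 active means blocking of liver enzyme CYP2C9 beyond about 50% at 5 µM, limit read from the data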
E-sel TNF inh – TNF alpha driven E-selectin expression inhibition; 120,000 compounds, 0.71% hits; inhibition, % at 2 µM; HUVEC TNFa-induced E-selectin immunofluorescence, high content;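 active means inhibition above the batch mean plus 3 SD, and confirmed as a hit on visual image review, cut at about 43% in these data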;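 further: 0% = TNF-stimulated DMSO wells and 100% = unstimulated control wells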
Active calls of the source: *; . = not tested or not shown. Hits are enriched below; roughly 22% of the tested compounds scored in any of these assays.

SMILES	F-actin modifier	CYP2C9 activ	CYP2C19 act	CYP2C19 inhib	CYP2C9 inh	E-sel TNF inh
S=c1nc(-c2ccco2)[nH][nH]1	14.9	1	1	2.4	3.5	-20.3
CCOC(=O)c1ccc(NC(=O)CCc2nc(-c3ccccc3Cl)no2)cc1	.	0	0.8	24.7	95.6*	.
Nc1nonc1C(=O)NCCNS(=O)(=O)c1ccc(Br)cc1	-1.1	1.1	0.4	60.0*	-13.0	-47.7
CC(C)=CCC(C)(C)C1OCCN1C(=O)c1ccccc1 (stereo not given)	-5.8	0.6	0.3	71.1*	44.5	15.0
Cc1cccc(CN(CC(=O)N/N=C/c2ccco2)S(=O)(=O)c2ccc(Cl)cc2)c1	-15.1	0.1	0	99.8*	92.7*	-8.5
Cc1cccc(C)c1OCC(=O)NCc1nnc(SCC(=O)NC2CCCCC2C)n1C (stereo not given)	-1.6	1	1	-4.3	0.8	-29.9
Cc1ccc(/C=N/N(Cc2ccccc2)c2ccccc2)o1	.	.	.	.	.	2.7
CCOCCOC(=O)c1ccc(-n2cncn2)nc1	-18.4	0.8	0.4	61.3*	18.2	11.0
O=C(NCCc1ccccc1)c1ccc(-n2cnnn2)cc1	2.5	1	0.9	8.4	-3.6	8.2
Cc1cc(C(=O)N2CCN(Cc3ccc4c(c3)OCO4)CC2)cs1	.	0.4	0	96.2*	59.2*	.
N#CCCCCN1c2cccc3cccc(c23)S1(=O)=O	5.4	4.9*	0.1	85.3*	-388.5	-46.9
CCOc1ccc(CNCCc2ccc(S(N)(=O)=O)cc2)cc1	.	.	.	.	.	4.2
COC(=O)C(C)N(C(=O)c1ccc(Cl)cc1)c1c(C)cccc1C (stereo not given)	5.1	0.7	0.6	35.5	31.7	-0.4
CCOC(=O)c1ccccc1NC(=O)c1c(O)c2ccccc2n(CC)c1=O	-0.8	0.9	1.1	-5.3	8.7	-22.6
Cc1ccc(-c2c3c(=O)n(C)c(=O)n(C)c3cn2Cc2ccccn2)cc1	21.6	1.1	1	0.1	-14.8	46.0
Cc1ccccc1C(=O)NNC(=O)c1cccc([N+](=O)[O-])c1	.	.	.	.	.	8.3
Cc1ccc(SCCNS(=O)(=O)c2ccc3c(c2)OCCO3)cc1	-13.9	.	.	.	.	10.1
COc1cc2c(cc1NC(=O)c1cc(-c3ccncc3)nc3ccc(C)cc13)oc1ccccc12	4.5	0.1	0.4	61.0*	86.6*	-18.7
Cc1cc2cc(C)c(NCCNC(=O)c3cccs3)nc2cc1C	.	.	.	.	.	-10.8
CS(=O)(=O)N(CC(=O)Nc1ccc(C(N)=O)cc1)C1CCCCC1	3.0	0.8	0.9	8.3	17.0	9.4
O=C(CCc1ccc(S(=O)(=O)NCc2ccccc2)cc1)NCc1ccco1	.	.	.	.	.	13.5
COc1cc(NC(=O)c2ccco2)c(OC)cc1NC(=O)CCC(=O)Nc1cc(C)ccc1C	-7.7	0.5	0.7	28.3	46.3	25.6
c1ccc(-c2nnsc2-c2nc3ccccc3[nH]2)cc1	.	.	.	.	.	-10.3
N#Cc1ccc(-c2nnnn2-c2ccc3c(c2)OCO3)cc1	-6.8	0.7	0.4	60.6*	26.8	16.6
O=C(NCc1ccco1)C1(c2ccccc2)CCCC1	4.4	0.6	0.4	57.0*	35.4	-7.8
SMILES	F-actin modifier	CYP2C9 activ	CYP2C19 act	CYP2C19 inhib	CYP2C9 inh	E-sel TNF inh
CCSc1nc2ccccc2n1C(=O)c1ccc(S(=O)(=O)N2CCCCC2)cc1	6.3	0.7	0.8	18.7	25.8	1.8
COc1cc(CCC(=O)OCc2nnc(-c3ccccc3)o2)cc(OC)c1OC	20.1	0.2	0.4	63.6*	81.6*	-8.9
O=C(CN1CCC(C(=O)c2ccc(F)cc2)CC1)Nc1ccccc1	-19.9	0.4	0.6	36.8	57.0*	13.7
Cc1ccc(-c2ccc(/C=N/N3C(=O)C4C5C=CC(CC5)C4C3=O)o2)c([N+](=O)[O-])c1 (stereo not given)	.	0.3	1	-0.8	70.1*	4.7
O=C(OCn1nnc2ccccc2c1=O)c1cccnc1Cl	6.9	1	0.4	58.9*	-4.4	6.2
CCCn1c(SCC(=O)NC23CC4CC(CC(C4)C2)C3)n[nH]c1=O	-19.9	0.9	0.9	9.1	9.1	-2.6
Cc1ccc(S(=O)(=O)N2CCC(=O)N(CCOC(=O)Nc3ccccc3C)CC2)cc1	.	.	.	.	.	27.5
O=C(CCCn1cnc([N+](=O)[O-])n1)Nc1ccc(Cl)c(Cl)c1	-11.6	0.8	0.5	47.7	22.5	-68.8
CC1(O)c2ccccc2C(=O)N1Cc1ccccc1 (stereo not given)	-33.3	0.8	0.1	85.3*	16.9	3.9
COc1cc(C)nc(N(Cc2ccccc2)S(=O)(=O)c2ccccc2)n1	-14.5	0.3	0.2	83.1*	73.9*	5.4
O=C(NCc1ccc2c(c1)OCO2)c1ccc2c(c1)OCCO2	2.1	0.2	0.1	87.7*	77.8*	30.6

Bioassay records as filed in PubChem.
